Results: PubChem BioAssay AID1159580 (chemical genetic matrix, 2015)
The whole screen tested about 5,500 compounds, of which about 2,000 (36%) were called active. Another 18% or so got no clear call; they are omitted. Rule as the data show it: active = normalized growth mostly below about 0.91 (no sharp cut-off); inconclusive = no clear call, values can overlap the other calls; inactive = mostly above about 0.92. Some of the results follow.

Assay: chemical genetic growth profiling, strain panel (AID 1159580);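 also: tested at 20 µM; growth read once vehicle control cultures reached saturation at 30 °C; 1 = growth at the plate median or of vehicle wells; lower values mean less growth of the strain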
Conditions: S. cerevisiae deletion strains, growth OD

Measured: normalized growth

CC12CCC3C(CC=C4CC(O)CCC43C)C1CCC2=O (centres undefined)
inactive: locus YAL013W, strain DEP1, stronger effect = lower value 0.948 | locus YBL061C, strain skt5, stronger effect = lower value 0.936 | locus YBR023C, strain chs3, stronger effect = lower value 0.933 | locus YBR171W, strain sec66, stronger effect = lower value 0.978 | locus YBR229C, strain ROT2, stronger effect = lower value 1.02 | locus YBR231C, strain swc5, stronger effect = lower value 0.926 | locus YCL069W, strain vba3, stronger effect = lower value 0.94 | locus YCR088W, strain abp1, stronger effect = lower value 1.02 | locus YDL005C, strain med2, stronger effect = lower value 0.995 | locus YDL040C, strain nat1, stronger effect = lower value 1.02 | locus YDL101C, strain DUN1, stronger effect = lower value 0.994 | locus YDL185W, strain tfp1, stronger effect = lower value 1.04 | locus YDL192W, strain arf1, stronger effect = lower value 0.934 | locus YDR001C, strain nth1, stronger effect = lower value 1.03 | locus YDR069C, strain doa4, stronger effect = lower value 0.945 | locus YDR101C, strain arx1, stronger effect = lower value 0.955 | locus YDR159W, strain sac3, stronger effect = lower value 0.916 | locus YDR297W, strain sur2, stronger effect = lower value 0.95 | locus YDR334W, strain swr1, stronger effect = lower value 1.04 | locus YDR335W, strain msn5, stronger effect = lower value 0.961 | locus YDR388W, stronger effect = lower value 1.02 | locus YEL037C, strain rad23, stronger effect = lower value 1 | locus YEL061C, strain CIN8 (second series), stronger effect = lower value 1.01 | locus YER016W, strain bim1, stronger effect = lower value 1.01 | locus YER110C, stronger effect = lower value 1.06 | locus YER111C, strain swi4, stronger effect = lower value 1.01 | locus YER155C, strain BEM2, stronger effect = lower value 1.02 | locus YER167W, strain BCK2, stronger effect = lower value 0.929 | locus YGL078C, strain dbp3, stronger effect = lower value 0.979 | locus YGL167C, strain pmr1, stronger effect = lower value 1 | locus YGL227W, strain vid30, stronger effect = lower value 1.01 | locus YGL240W, strain doc1, stronger effect = lower value 0.911 | locus YGR078C, strain PAC10, stronger effect = lower value 0.887 | locus YHR013C, strain ard1, stronger effect = lower value 0.868 | locus YHR030C, strain SLT2, stronger effect = lower value 1.03 | locus YHR079C, strain IRE1 (second series), stronger effect = lower value 1.02 | locus YHR094C, strain hxt1, stronger effect = lower value 1.05 | locus YHR200W, strain rpn10, stronger effect = lower value 0.93 | locus YIL073C, strain SPO22, stronger effect = lower value 0.783 | locus YIL125W, strain kgd1, stronger effect = lower value 0.989 | locus YIR030C, strain dcg1, stronger effect = lower value 1 | locus YJL092W, strain hpr5, stronger effect = lower value 0.948 | locus YJL115W, strain asf1, stronger effect = lower value 0.997 | locus YJL134W, strain LCB3, stronger effect = lower value 1.03 | locus YJL154C, strain vps35, stronger effect = lower value 1.02 | locus YJL168C, strain set2, stronger effect = lower value 1.04 | locus YJL187C, strain SWE1 (second series), stronger effect = lower value 0.879
active: locus YAL021C, strain ccr4, stronger effect = lower value 0.838 | locus YAL026C, strain drs2, stronger effect = lower value 0.582 | locus YAL030W, strain snc1, stronger effect = lower value 0.927 | locus YBR009C, strain hhf1, stronger effect = lower value 0.834 | locus YBR021W, strain FUR4, stronger effect = lower value 0.752 | locus YBR279W, strain paf1, stronger effect = lower value 0.876 | locus YCL011C, strain gbp2, stronger effect = lower value 0.886 | locus YCL016C, strain dcc1, stronger effect = lower value 0.9 | locus YCL029C, strain bik1, stronger effect = lower value 0.904 | locus YDL035C, strain GPR1, stronger effect = lower value 0.787 | locus YDL074C, strain BRE1, stronger effect = lower value 0.778 | locus YDL134C, strain PPH21, stronger effect = lower value 0.85 | locus YDR137W, strain rgp1, stronger effect = lower value 0.473 | locus YDR162C, strain NBP2, stronger effect = lower value 0.828 | locus YDR195W, strain ref2 1.54 [resistant] | locus YDR318W, strain mcm21, stronger effect = lower value 0.886 | locus YDR392W, strain spt3, stronger effect = lower value 0.234 | locus YDR502C, strain sam2, stronger effect = lower value 0.879 | locus YEL003W, strain gim4, stronger effect = lower value 0.88 | locus YER015W, strain faa2, stronger effect = lower value 0.869 | locus YER155C, strain BEM2 (second series), stronger effect = lower value 0.84 | locus YFR010W, strain ubp6, stronger effect = lower value 0.891 | locus YGL086W, strain mad1, stronger effect = lower value 0.888 | locus YGL173C, strain kem1, stronger effect = lower value 0.879 | locus YGL248W, strain PDE1, stronger effect = lower value 0.857 | locus YGL253W, strain hxk2, stronger effect = lower value 0.791 | locus YGR135W, strain pre9, stronger effect = lower value 0.871 | locus YGR252W, strain gcn5, stronger effect = lower value 0.62 | locus YHR027C, strain rpn1, stronger effect = lower value 0.895 | locus YHR129C, strain ARP1, stronger effect = lower value 0.905 | locus YHR142W, strain chs7, stronger effect = lower value 0.768 | locus YIL066C, strain RNR3, stronger effect = lower value 0.823 | locus YJL095W, strain BCK1 (second series), stronger effect = lower value 0.825 | locus YJL095W, strain BCK1, stronger effect = lower value 0.655 | locus YJL129C, strain trk1, stronger effect = lower value 0.801 | locus YJL164C, strain tpk1, stronger effect = lower value 0.845 | locus YJL166W, strain qcr8, stronger effect = lower value 0.813
